Results filed as inconclusive are left out. Active and inactive are the calls of the source. Rule for the calls: active = hit-call score of the fitted dose curve at least 0.9, where 1 is the maximum; inconclusive = response in the unintended direction; inactive = score below 0.9.
How the values were obtained:
[1] = biological target: Peroxisome proliferator-activated receptor gamma (Homo sapiens) (UniProt P37231); experiment: OT_PPARg_PPARgSRC1_0480: Odyssey Thera (OT) 8-hour Protein-Complementation Assay for Peroxisome Proliferator-activated Receptor Gamma / SRC-1 Co-activator (AID 2283387);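 note: nuclear to cytoplasmic split Venus YFP fluorescence ratio reporting PPARg SRC-1 interaction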
Peroxisome proliferator-activated receptor gamma (Homo sapiens), sequence (P37231 whole entry, looked up, the tested form may be a part): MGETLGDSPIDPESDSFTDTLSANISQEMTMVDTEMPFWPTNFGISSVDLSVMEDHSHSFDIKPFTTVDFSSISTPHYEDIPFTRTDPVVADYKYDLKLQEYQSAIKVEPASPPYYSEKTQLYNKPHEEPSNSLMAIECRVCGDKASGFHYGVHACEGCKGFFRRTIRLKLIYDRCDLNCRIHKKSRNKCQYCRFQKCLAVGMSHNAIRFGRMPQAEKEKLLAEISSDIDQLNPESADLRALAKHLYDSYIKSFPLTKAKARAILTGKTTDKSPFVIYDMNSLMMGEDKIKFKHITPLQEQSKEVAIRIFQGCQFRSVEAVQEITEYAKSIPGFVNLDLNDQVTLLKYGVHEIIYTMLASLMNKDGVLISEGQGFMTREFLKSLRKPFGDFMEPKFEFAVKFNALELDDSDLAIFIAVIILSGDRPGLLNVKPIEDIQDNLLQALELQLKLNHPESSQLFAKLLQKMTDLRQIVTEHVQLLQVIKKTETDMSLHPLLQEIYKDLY
How it was run: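 HEK293T transiently transfected with PPARg and SRC-1 fused to Venus YFP fragments, compounds 8 h at 37C. Fixed, Draq5-stained cells imaged; nuclear/cytoplasmic 488 nm fluorescence ratio over at least 350 cells per image; gain fitted versus DMSO.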

[2] = biological target: Peroxisome proliferator-activated receptor gamma (Homo sapiens) (UniProt P37231); experiment: OT_PPARg_PPARgSRC1_1440: Odyssey Thera (OT) 24-hour Protein-Complementation Assay for Peroxisome Proliferator-activated Receptor Gamma/ SRC-1 Co-activator (AID 2283388)
How it was run: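 Protein-fragment complementation between PPARg and coactivator SRC-1 was measured by fluorescence imaging in transiently transfected HEK293T cells after 24 h treatment. Signal was quantified as N/C ratio in the 488 nm channel, with DMSO as negative control.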

Structure (SMILES) | outcome [1] | outcome [2] | AC50 [1]
C[Si](C)(C)N[Si](C)(C)C | inactive | inactive | –
CC(CCC(=O)O)(c1ccc(O)cc1)c1ccc(O)cc1 | inactive | inactive | –
CCCCCCCCC(CO)CCCCCC (centres undefined) | inactive | inactive | –
CO[Si](C)(C)OC | inactive | inactive | –
c1ccc(Nc2cccc3ccccc23)cc1 | inactive | inactive | –
CCCCC/C=C\C/C=C\CCCCCCCC(=O)O | – | – | 12.7 µM (active)
O=C(OCCc1ccccc1)c1ccccc1 | inactive | inactive | –
Oc1ccccc1Cc1ccccc1O | inactive | inactive | –
Oc1ccc(-c2ccccc2)c(Cl)c1 | inactive | inactive | –
N#Cc1ccc(C2CCCc3cncn32)cc1 (centres undefined) | inactive | inactive | –
CCOC(=O)c1ccc(C)cc1 | inactive | inactive | –
CCOC(=O)C1=NOC(c2ccccc2)(c2ccccc2)C1 | inactive | inactive | –
CC(=O)/C=C/C1C(C)=CCCC1(C)C (centres undefined) | inactive | inactive | –
O=C(O)CC(C(=O)O)S(=O)(=O)O (centres undefined) | inactive | inactive | –
CCc1cccc(C)c1N | inactive | inactive | –
Cc1c(C(=O)c2c[nH]n(C)c2=O)ccc(S(C)(=O)=O)c1C1=NOCC1 | inactive | inactive | –
CN(C)Cc1cc(CN(C)C)c(O)c(CN(C)C)c1 | inactive | – | –
C=CCOC(=O)c1ccc(C(=O)OCC=C)c(C(=O)OCC=C)c1 | inactive | – | –
CCCCCCCCCC[N+](C)(CCCCCCCCCC)CCC[Si](OC)(OC)OC | inactive | inactive | –
CC1=NN(c2ccc(S(=O)(=O)O)cc2)C(=O)C1N=Nc1ccccc1 (centres undefined) | inactive | inactive | –
O=C(Nc1ccccc1)c1cc(Cl)ccc1O | inactive | inactive | –
CC(=O)OC1CCCCC1C(C)(C)C (centres undefined) | inactive | inactive | –
C/C=C/C=C/CCCCCCCO | inactive | inactive | –
CC(C)c1cc(C(C)C)cc(C(C)C)c1 | inactive | – | –
CC(=O)OCc1ccccc1 | inactive | inactive | –
CCCCC(=O)O | inactive | inactive | –
CCCC(CC)c1ccccc1 (centres undefined) | inactive | inactive | –
COc1cc(O)c(C(=O)c2ccccc2)cc1S(=O)(=O)O | inactive | inactive | –
CCCCCCOc1ccc(N)cc1 | inactive | inactive | –
